# Bioassay records from PubChem.
# Spn MK inh: S. pneumoniae MK inhibitors, primary screen, biochemical, PK/LDH-coupled NADH absorbance; purified MK, PK/LDH-coupled NADH absorbance 340 nm; 0.48% of 65,000 active; AID 555, 2006; inhibition, % at 10 µM;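 active means ranked among the strongest by inhibition in the single 10 µM screen, a fixed top-ranked set picked for dose follow-up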
# A340 absorber: compound light absorbance at 340 nm, profiling panel, artefact control, biochemical, MLSMR library, data from PS, PMK, MK assays; fold change at 10 µM; compound absorbance at 340 nm, fold over control; 65,000 tested, under 10 active;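 active means at 10 µM dose, initial 340 nm absorbance at least 2 fold that of control wells; inactive means change under 2 fold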;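 further: initial absorbance extrapolated from kinetic A340 decline of NADH oxidation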
# Spn PMK inh: S. pneumoniae PMK inhibitors, primary screen, biochemical, mevalonate pathway, pilot trial included; phosphomevalonate kinase (Streptococcus pneumoniae D39); purified PMK, PK/LDH-coupled NADH absorbance 340 nm; inhibition, % at 10 µM; 0.49% of 65,000 active; AID 539, 2006;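 active means top-ranked compounds by inhibition in the single 10 µM screen, taking a fixed number of the strongest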;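 further: 0% = full reaction with DMSO carrier and 100% = background rate without enzyme reaction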
# Spn DPM-DC inh: S. pneumoniae DPM-DC inhibitors, primary screen, biochemical, PK/LDH-coupled NADH fluorescence; calls only at 10 µM; purified DPM-DC; 0.49% of 65,000 active;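 active means the 320 compounds with the highest percent inhibition in the single-dose primary screen, excluding strongly autofluorescent ones, cut at about 32% in these data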;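 further: kinetic rate of NADH fluorescence loss reporting ADP formed by the decarboxylase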
# NADH coupling: inhibitors of PK/LDH coupling enzymes, profiling panel, artefact control, biochemical, MLSMR library; 0.02% of 65,000 active; AID 774, 2007; IC50, µM (series often up to 10 µM), for inactives: at the top dose inhibition; coupled PK/LDH NADH assays, four targets;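 active means single-dose screening hits from any of four coupled enzyme assays that gave an IC50 when retested across doses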;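 further: the DPM-DC format reads NADH fluorescence rather than 340 nm absorbance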
# Fluor 339 460: intrinsic fluorescence of library compounds, ex339/em460 – biochemical, MLSMR library, data from DPM-DC assay, artefact control, profiling panel; 5.5% of 65,000 active; fluorescence fold increase at 10 µM; compound autofluorescence, ex339/em460 nm, NADH buffer; active compounds read high; 1 = no-compound wells, NADH background;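 active means at 10 µM, mean starting fluorescence two-fold or more over control wells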;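 further: signal is the first read of a kinetic run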
# * = called active by the depositor; i = inactive; · = no result shown; + = active, no number. Hits are enriched below; roughly 6.8% of the tested compounds scored in any of these assays.
SMILES,Spn MK inh,A340 absorber,Spn PMK inh,Spn DPM-DC inh,NADH coupling,Fluor 339 460
CC(=O)c1cccc(NC(=O)Nc2cccnc2)c1,1.0,1.01,3.0,+,18.0%,0.45
CCCn1c(=N)c(C(=O)NCc2ccc3c(c2)OCO3)cc2c(=O)n3cccc(C)c3nc21,8.0,1.05,10.0,i,10.0%,2.11*
CC(=O)Nc1ccccc1N(C)S(=O)(=O)c1ccc(C)cc1,0.0,1.03,9.0,i,3.0%,1.12
COc1ccc(OCCC(=O)Nc2cc(C)on2)cc1,15.0,1.07,14.0,i,10.0%,1.11
COc1cc2c(cc1NC(=O)CSCC(=O)O)oc1ccccc12,11.0,1.11,1.0,i,4.0%,1.12
COc1ccccc1N1C(=O)N(C(C)=O)C2C1Nc1ccccc1N2C (centres undefined),1.0,1.04,1.0,i,1.0%,1.2
COc1cccc(C2/C(=C(\O)c3ccc(OC)c(OC)c3)C(=O)C(=O)N2c2cc(C)on2)c1 (centres undefined),4.0,1.1,6.0,i,4.0%,1.01
O=C(O)CCSc1nc2ccccc2s1,0.0,1.06,4.0,i,1.0%,1.13
CC(=O)Nc1ccc(S(=O)(=O)N2CCN(c3cc(C)nc4ccccc34)CC2)cc1,5.0,1,18.0,i,3.0%,1.01
CCOC(=O)c1ccccc1NC(=O)c1ccc(Cl)c(S(=O)(=O)N2CCOCC2)c1,7.0,1.05,3.0,i,3.0%,1.15
CCOC(=O)C(C)c1nc2ccccc2[nH]c1=O (centres undefined),3.0,1.08,7.0,i,7.0%,1.59
CN(C(=O)C1CCOC1)c1nnc(-c2cnccn2)s1 (centres undefined),0.0,1.03,14.0,i,9.0%,1.33
CCCc1c(C)c2ccc(OCC(C)=O)cc2oc1=O,6.0,1.08,6.0,·,6.0%,5.1*
CCNc1nc(NC(C)C)nc(Nn2cnnc2)n1,0.0,1.03,3.0,i,1.0%,1.09
Nc1ccc2oc(CCc3ccccc3)nc2c1,7.0,0.97,12.0,i,9.0%,1.22
Cc1ccc(-c2cnc(-c3ccncc3)o2)cc1,4.0,1.15,11.0,·,8.0%,2.17*
CCc1ccc2[nH]cc(C(=O)N3CCCCCC3)c(=O)c2c1,5.0,1.07,10.0,i,6.0%,1.04
O=C(COC(=O)c1cc(-c2cccs2)nc2ccccc12)NCc1ccco1,2.0,1.04,15.0,·,9.0%,4.94*
CCOC(=O)Cc1csc(NC(=O)c2ccc(Br)s2)n1,8.0,1.08,6.0,i,7.0%,1.08
COCc1cc(C)nc(N2CCN(c3ccccc3)CC2)c1C#N,0.0,1.03,0.0,i,0.0%,1.18
Cc1ccc(S(=O)(=O)C(C#N)c2nc3ccccc3nc2N2CCC(C)CC2)cc1 (centres undefined),6.0,1.04,12.0,i,9.0%,1.64
COc1ccc(-c2nc(C#N)c(N3CCN(c4ccccc4)CC3)o2)cc1,10.0,0.99,6.0,i,6.0%,1.45
O=C1NC(c2cccs2)Nc2ccccc21 (centres undefined),4.0,1.01,0.0,·,1.0%,2.51*
CC(Sc1nnc(N)s1)c1ccccc1Cl (centres undefined),9.0,1.03,5.0,i,5.0%,1.06
CC1CCc2sc3ncn4nc(C(=O)NCc5ccco5)nc4c3c2C1 (centres undefined),9.0,1.02,8.0,i,12.0%,2.02*
Cn1c(SCC(=O)NCc2ccco2)nc2ccccc2c1=O,16.0,1.01,25.0*,i,14.0%,1.07
COc1ccc(C2(O)CCN(C(=O)NC3CCCCC3)CC2)cc1,4.0,0.97,5.0,i,3.0%,1.13
